Experimental data as given in the supplement of paper PMC8728848.
Shown is part of a subset that was picked to be rich in the strongest signals.

How the values were obtained:
Test in all cases: glycan array binding signal (z-score within array); higher = stronger binding
Conditions in all cases: glycan notation: IUPAC condensed, linker removed
[1] = target: Fuc(a1-2)Gal(b1-3)GalNAc(a1-3)[Fuc(a1-2)]Gal(b1-4)Glc
How it was run: (§1)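 The binding signal is a Z-score computed within each array and averaged over linkers. Arrays of the same protein sequence at different concentrations or buffers were also averaged together. Data originate from 3228 arrays in the Consortium for Functional Glycomics database, kept only where the protein sequence was available.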

[2] = target: Fuc(a1-2)Gal(b1-3)[Fuc(a1-4)]GlcNAc
How it was run: as §1

Fuc(a1-2)Gal(b1-4)Glc6S = target: Fuc(a1-2)Gal(b1-4)Glc6S
How it was run: as §1

[3] = target: Fuc(a1-2)Gal(b1-4)GlcNAc(b1-2)Man(a1-3)[Fuc(a1-2)Gal(b1-4)GlcNAc(b1-2)Man(a1-6)]Man(b1-4)GlcNAc(b1-4)[Fuc(a1-6)]GlcNAc
How it was run: as §1

[4] = target: Fuc(a1-2)Gal(b1-4)GlcNAc(b1-6)GalNAc
How it was run: as §1

[5] = target: Fuc(a1-2)Gal(b1-4)[Fuc(a1-3)]GlcNAc
How it was run: as §1

[6] = target: Fuc(a1-2)Gal6S(b1-3)GlcNAc6S
How it was run: as §1

Fuc(a1-2)Gal6S(b1-4)Glc = target: Fuc(a1-2)Gal6S(b1-4)Glc
How it was run: as §1

[7] = target: Fuc(a1-2)[Gal(a1-3)]Gal(b1-3)GalNAc
How it was run: as §1

[8] = target: Fuc(a1-2)[Gal(a1-3)]Gal(b1-3)GlcNAc(b1-2)Man(a1-3)[Fuc(a1-2)[Gal(a1-3)]Gal(b1-3)GlcNAc(b1-2)Man(a1-6)]Man(b1-4)GlcNAc(b1-4)GlcNAc
How it was run: as §1

[9] = target: Fuc(a1-2)[Gal(a1-3)]Gal(b1-3)GlcNAc(b1-2)Man(a1-3)[Fuc(a1-2)[Gal(a1-3)]Gal(b1-3)GlcNAc(b1-2)Man(a1-6)]Man(b1-4)GlcNAc(b1-4)[Fuc(a1-6)]GlcNAc
How it was run: as §1

[10] = target: Fuc(a1-2)[Gal(a1-3)]Gal(b1-4)GlcNAc(b1-2)Man
How it was run: as §1

[11] = target: Fuc(a1-3)[Gal(b1-4)]GlcNAc(b1-2)Man(a1-3)[Fuc(a1-3)[Gal(b1-4)]GlcNAc(b1-2)Man(a1-6)]Man(b1-4)GlcNAc(b1-4)GlcNAc
How it was run: as §1

[12] = target: Fuc(a1-3)[Gal(b1-4)]GlcNAc(b1-3)Gal(b1-4)[Fuc(a1-3)]GlcNAc(b1-3)Gal(b1-4)[Fuc(a1-3)]GlcNAc
How it was run: as §1

[13] = target: Fuc(a1-3)[Gal3S(b1-4)]Glc
How it was run: as §1

[14] = target: Gal(a1-3)Gal(b1-3)[Fuc(a1-4)]GlcNAc(b1-2)Man(a1-3)[Gal(a1-3)Gal(b1-3)[Fuc(a1-4)]GlcNAc(b1-2)Man(a1-6)]Man(b1-4)GlcNAc(b1-4)GlcNAc
How it was run: as §1

[15] = target: Gal(a1-3)Gal(b1-4)GlcNAc(b1-2)Man
How it was run: as §1

[16] = target: Gal(a1-3)Gal(b1-4)GlcNAc(b1-6)GalNAc
How it was run: as §1

[17] = target: Gal(b1-3)GlcNAc(a1-6)Gal(b1-4)GlcNAc
How it was run: as §1

[18] = target: Gal(b1-3)GlcNAc(b1-2)[Gal(b1-3)GlcNAc(b1-6)]Man(a1-6)[Gal(b1-3)GlcNAc(b1-2)Man(a1-3)]Man(b1-4)GlcNAc(b1-4)GlcNAc
How it was run: as §1

[19] = target: Gal(b1-3)GlcNAc(b1-3)Gal(b1-4)GlcNAc(b1-2)[Gal(b1-3)GlcNAc(b1-3)Gal(b1-4)GlcNAc(b1-6)]Man(a1-6)[Gal(b1-3)GlcNAc(b1-3)Gal(b1-4)GlcNAc(b1-2)Man(a1-3)]Man(b1-4)GlcNAc(b1-4)[Fuc(a1-6)]GlcNAc
How it was run: as §1

[20] = target: Gal(b1-3)GlcNAc(b1-3)Gal(b1-4)GlcNAc(b1-3)Gal(b1-4)GlcNAc(b1-2)[Gal(b1-3)GlcNAc(b1-3)Gal(b1-4)GlcNAc(b1-3)Gal(b1-4)GlcNAc(b1-6)]Man(a1-6)[Gal(b1-3)GlcNAc(b1-3)Gal(b1-4)GlcNAc(b1-3)Gal(b1-4)GlcNAc(b1-2)Man(a1-3)]Man(b1-4)GlcNAc(b1-4)[Fuc(a1-6)]GlcNAc
How it was run: as §1

[21] = target: Gal(b1-3)[Neu5Ac(a2-6)]GlcNAc(b1-4)Gal(b1-4)Glc
How it was run: as §1

Gal(b1-4)Gal = target: Gal(b1-4)Gal
How it was run: as §1

[22] = target: Gal(b1-4)GalNAc(a1-3)[Fuc(a1-2)]Gal(b1-4)GlcNAc
How it was run: as §1

[23] = target: Gal(b1-4)GlcNAc(b1-2)Man(a1-3)[Man(a1-6)]Man(b1-4)GlcNAc(b1-4)GlcNAc
How it was run: as §1

[24] = target: Gal(b1-4)GlcNAc(b1-2)[Gal(b1-4)GlcNAc(b1-4)]Man(a1-3)[Gal(b1-4)GlcNAc(b1-2)Man(a1-6)]Man(b1-4)GlcNAc(b1-4)GlcNAc
How it was run: as §1

[25] = target: Gal(b1-4)GlcNAc(b1-2)[Gal(b1-4)GlcNAc(b1-4)]Man(a1-3)[GlcNAc(b1-4)][Gal(b1-4)GlcNAc(b1-2)[Gal(b1-4)GlcNAc(b1-6)]Man(a1-6)]Man(b1-4)GlcNAc(b1-4)GlcNAc
How it was run: as §1

[26] = target: Gal(b1-4)GlcNAc(b1-2)[Gal(b1-4)GlcNAc(b1-6)]Man(a1-6)[Gal(b1-4)GlcNAc(b1-2)Man(a1-3)]Man(b1-4)GlcNAc(b1-4)GlcNAc
How it was run: as §1

[27] = target: Gal(b1-4)GlcNAc(b1-3)Gal(b1-4)GlcNAc(b1-2)[Gal(b1-4)GlcNAc(b1-3)Gal(b1-4)GlcNAc(b1-6)]Man(a1-6)[Gal(b1-4)GlcNAc(b1-3)Gal(b1-4)GlcNAc(b1-2)Man(a1-3)]Man(b1-4)GlcNAc(b1-4)GlcNAc
How it was run: as §1

B1: Mermaid1 (Stilbonema majum) (protein)
chain: MGSSHHHHHHSSGLVPRGSHMAASGWLRSPQGTVVKLYRRSLSWSKADEFCKDVDGRLVVDRTADMHLFLIKNVLKEKKSRVWVGLRRTAPHSRTWIWSDGTRQNEDDLDANLWLRDEPNDAAGEEECALFMYSPWEKAWGLNDYLCRGGCRSYQFICEKWIR
glycan array binding signal (z-score) [1]: -0.132
glycan array binding signal (z-score) [2]: -0.578
glycan array binding signal (z-score) (Fuc(a1-2)Gal(b1-4)Glc6S): 2.97
glycan array binding signal (z-score) [3]: 3.06
glycan array binding signal (z-score) [4]: -0.219
glycan array binding signal (z-score) [5]: 0
glycan array binding signal (z-score) [6]: 1.58
glycan array binding signal (z-score) (Fuc(a1-2)Gal6S(b1-4)Glc): -0.65
glycan array binding signal (z-score) [7]: 3.08
glycan array binding signal (z-score) [8]: -0.403
glycan array binding signal (z-score) [9]: -0.259
glycan array binding signal (z-score) [10]: -0.732
glycan array binding signal (z-score) [11]: -0.717
glycan array binding signal (z-score) [12]: -0.381
glycan array binding signal (z-score) [13]: 0.419
glycan array binding signal (z-score) [14]: 2.49
glycan array binding signal (z-score) [15]: -0.331
glycan array binding signal (z-score) [16]: -0.176
glycan array binding signal (z-score) [17]: 0.067
glycan array binding signal (z-score) [18]: -0.787
glycan array binding signal (z-score) [19]: 4.98
glycan array binding signal (z-score) [20]: 6.8
glycan array binding signal (z-score) [21]: -0.953
glycan array binding signal (z-score) (Gal(b1-4)Gal): 3.2
glycan array binding signal (z-score) [22]: 1.62
glycan array binding signal (z-score) [23]: 2.41
glycan array binding signal (z-score) [24]: 0.823
glycan array binding signal (z-score) [25]: -1.01
glycan array binding signal (z-score) [26]: -0.567
glycan array binding signal (z-score) [27]: 4.04
